# In PubChem BioAssay (Tox21):
# Active and inactive are the calls of the source. Where a call stands in place of a potency, no number is given. Calls follow the shape of the dose curve; as a rule, active = well fitted activation curve with a large enough effect in the repeat runs; inconclusive = weak or mixed curves; inactive = flat fitted curve, though single readings scatter.
# Assay: Caspase-3/7 induction in CHO-K1 cells by small molecules, qHTS assay (AID 1346980); also: nearly all actives have a fitted effect of over 15% in size
# Conditions: CHO-K1 caspase-3/7 induction, Caspase-Glo luminescence, 17 h; series mostly up to 92.4 µM
# Procedure, shortened: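 Wild-type cells were seeded at 1,500 per well and settled 5 hr at 37 C, 5% CO2, then exposed to DMSO-dissolved compounds for 17 hr. Caspase-Glo 3/7 reagent was added, and luminescence was read after 30min at room temperature.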
# Potency is read from the fitted curve at half-maximal effect.
row,SMILES,Potency
1,COC(=O)c1nc(Cl)c(Cl)nc1N,inactive
2,Cc1c(C)c2c(c(C)c1OC(=O)CCC(=O)OCCO)CC[C@@](C)(CCC[C@H](C)CCC[C@H](C)CCCC(C)C)O2,inactive
3,CN1CC(=O)N2[C@H](c3ccc4c(c3)OCO4)c3[nH]c4ccccc4c3C[C@@H]2C1=O,inactive
4,CCOc1ccccc1O[C@H](c1ccccc1)[C@H]1CNCCO1,inactive
5,O=C=Nc1cccc(C(F)(F)F)c1,inactive
6,COc1cc(Nc2c(C#N)cnc3cc(OCCCN4CCN(C)CC4)c(OC)cc23)c(Cl)cc1Cl,inactive
7,CC(CN(C)C)C(C)(O)Cc1ccc(Cl)cc1 (configuration not stated),inactive
8,CCOC(=O)c1ccc(O)c(O)c1,inactive
9,OC1(c2ccccc2)CCNCC1,inactive
10,CC(C)C[C@H](NC(=O)[C@H](CCc1ccccc1)NC(=O)CN1CCOCC1)C(=O)N[C@@H](Cc1ccccc1)C(=O)N[C@@H](CC(C)C)C(=O)[C@@]1(C)CO1,47.3 nM (active)
11,COC(=O)C1=C(C)NC(C)=C(C(=O)O[C@@H]2CCCN(Cc3ccccc3)C2)[C@@H]1c1cccc([N+](=O)[O-])c1,inactive
12,CO/N=C(/C(=O)N[C@@H]1C(=O)N2C(C(=O)O)=C(COC(N)=O)CS[C@H]12)c1ccco1,inactive
13,Oc1c(I)cc(I)c2cccnc12,inactive
14,CC1(CN2CCC(n3c(=O)[nH]c4ccccc43)CC2)OCc2ccccc2-n2cccc21 (configuration not stated),inactive
15,OC[C@H]1O[C@@H](n2cnc3c(=S)nc[nH]c32)[C@H](O)[C@@H]1O,inactive
16,CCCCCCCCCI,inactive
17,O=C1NC(=O)c2cc([N+](=O)[O-])ccc21,inactive
